# Results published in PubChem BioAssay AID488890 (Southern Research Specialized Biocontainment Screening …, 2010).
# The campaign covered roughly 320,000 compounds. About 1,300 (0.41%) were called active. Not shown: some 3% with an inconclusive outcome. How the calls were made is not given here. The list is a sample of the results. Results with a measured potency or affinity are listed apart.
# Assay: growth inhibition of non-replicating M. tuberculosis (AID 488890);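 further: plate controls were DMSO cells for no effect and high antibiotic wells for full effect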
# Conditions: Mycobacterium tuberculosis non-replicating, at 25 µM, stronger effect = higher value
row,SMILES,inhibition [%]
1,COc1ccc(NC(=O)CSc2ccc3nnc(-c4ccccn4)n3n2)cc1OC,-12
2,Cc1nn(C)cc1CN1CCC(CO)(CCOc2ccccc2)CC1,-0.6
3,COc1ccc2[nH]c(CN3CCC(CO)(CCOc4ccccc4)CC3)c(C)c2c1,48.7
4,COc1ccc(OC)c(C(=O)NC2CCSc3ccccc32)c1 (configuration not stated),3.7
5,O=C(Nc1cccc(NC(=O)C2CC3CCCC(C2)C3=O)n1)C1CC2CCCC(C1)C2=O (configuration not stated),28.2
6,Cc1ccc(N=c2ssnc2Cl)cc1,77.3
7,Cc1cc(Cl)ccc1N=c1ssnc1Cl,19.9
8,Cn1nc(C(=O)NCc2cccs2)c2ccccc2c1=O,40.9
9,COC(=O)c1sc2ncn(-n3c(C)ccc3C)c(=O)c2c1C,5.25
10,Cc1c(C(=O)O)sc2ncn(C)c(=O)c12,-3.22
11,COc1cccc(NS(=O)(=O)c2nc3nc(C)cc(C)n3n2)c1,-24.1
12,Cc1cc(C)n2nc(S(=O)(=O)NC(C)(C)C)nc2n1,-0.21
13,COc1ccc(OCC(=O)N(C)CC2COc3ccccc3O2)cc1 (configuration not stated),27.1
14,COCc1nnc(NC(=O)c2cccc(NC(=O)C(C)C)c2)s1,-15.2
15,Cc1ccc(C(=O)N/C(=C\c2cccc([N+](=O)[O-])c2)C(=O)NC(Cc2ccccc2)C(=O)O)cc1 (configuration not stated),4.43
16,CC(=O)Nc1ccc(N/C(N)=N/c2nc(C)cc(C)n2)cc1,-1.18
17,Cc1ccc(N/C(N)=N/c2nc(C)cc(C)n2)cc1,7.73
18,CC(C)(C)NC(=O)C(=O)NNC(=O)c1ccccc1,10.8
19,CC(C)(C)c1ccc(C(=O)NNC(=O)c2ccc(Cl)cc2)cc1,-14.5
20,O=C(CCC(=O)c1ccc(Br)cc1)Nc1cccnc1,40.4
21,CCN(CC(=O)NC(C)C)C(=O)[C@@H](NC(=O)c1ccco1)C(C)C,-7.65
22,CCCC(O)(CCC)C(=O)NNc1ccccc1,23.3
23,CCCCC(O)(CCCC)C(=O)NNc1ccccc1,36.2
24,Cc1ccc(-c2nnc(SCC(=O)NCC3CCCO3)n2C)cc1 (configuration not stated),-16.4

row,SMILES,inhibition [%]
1,NC(=O)c1oc2ccccc2c1NC(=O)c1nc2ccccc2s1,5.47
2,O=C(Nc1nnc(-c2ccc(Cl)cc2)o1)Nc1ccccc1F,11.3
3,O=C(Nc1nnc(-c2ccc(Cl)cc2)o1)c1ccc(N2C(=O)CCC2=O)cc1,-7.34
4,Cc1ccnc2nc(C(=O)Nc3nnc(-c4ccc(Cl)cc4)o3)nn12,2.05
5,O=C(Nc1nnc(-c2ccc(Cl)cc2)o1)NC1CCCCC1,-11.6
6,CC(C)(C)C(=O)Nc1nnc(-c2ccncc2)o1,1.94
7,Cc1ccccc1C(=O)Nc1nnc(-c2ccncc2)o1,30.5
8,O=C(Nc1nnc(-c2ccc(Cl)cc2)o1)Nc1ccccc1Cl,-7.45
9,COCCN(C(=O)CSc1nc2ccccc2o1)c1c(N)n(Cc2ccccc2)c(=O)[nH]c1=O,10.9
10,Cc1ccc(NC(=O)CCCCCCCCCCC2COCCO2)c(C)c1 (configuration not stated),-9.85
11,CN(C(=O)COC(=O)c1ccc(Br)c(S(=O)(=O)N2CCOCC2)c1)C1CCCCC1,11.1
12,Cc1cc(-c2nnco2)c(C)n1-c1ccccc1,11.1
13,O=C1NC2(CCCCCC2)C(=O)N1Cc1ccc([N+](=O)[O-])cc1,-2
14,O=C1C(=O)N(CCN2CCOCC2)C(c2ccccc2F)/C1=C(\O)c1ccc(S(=O)(=O)N2CCOCC2)cc1 (configuration not stated),2.92
15,O=C(COc1ccccc1)N/N=C/c1sc(=O)n(Cc2cccc(C(=O)O)c2)c1Cl,-0.36
16,CC[C@H](C)C(C(=O)N1CCN(C(=O)OC(C)(C)C)CC1)n1cc(C(CC(C)C)NC(=O)OC(C)(C)C)nn1 (some centres not stated),10.5
17,CCOC(=O)c1ccc(CNC(=O)Cn2nnc(-c3cccc(C)c3)n2)o1,4.91
18,Cc1ccccc1NC(=O)COC(=O)CCSc1ccccc1,61.5
19,CCOc1ccc(C(=O)n2cc(C(=O)OC)c3ccccc32)cc1,24.8
20,O=C1CCc2cc(S(=O)(=O)NCc3ccc(F)cc3)cc3c2N1CCC3,22.8
21,COc1ccc(CNC(=O)CSc2ncn[nH]2)cc1OC,-3.59
22,COC(=O)c1ccc(NC(=O)CN2CCN(S(=O)(=O)c3cc(Cl)ccc3OC)CC2)cc1,54.1
23,COC(=O)c1sc(NC(=O)c2c(OC)cccc2OC)c(C#N)c1C,-6.6
24,COC(=O)c1c(NC(=O)Cc2ccccc2)sc2c1CCN(C(C)C)C2,-13.3

row,SMILES,inhibition [%]
1,COC(=O)c1c(NC(=O)c2ccco2)sc2c1CCN(C(C)C)C2,2.92
2,CN1CCc2c(sc(NC(=O)c3ccco3)c2C(N)=O)C1,0.26
3,CN1CCc2c(sc(NC(=O)c3ccc(C(=O)c4ccccc4)cc3)c2C(N)=O)C1,-13.4
4,COC(=O)c1sc(NC(=O)c2ccco2)c(C#N)c1C,16.9
5,COc1ccc(/C(C)=N/OCC(=O)N=Nc2c(O)[nH]c3ccccc23)cc1,-24.1
6,CCC(C)NC(=O)/C=C/c1cccs1 (configuration not stated),59.1
7,COc1ccc(CNC(=O)N2CCN(c3ccccc3OC)CC2)cc1,1.13
8,O=C(CCc1nc2ccccc2c(=O)[nH]1)Nc1nnc(SCc2ccc(F)cc2)s1,-4.81
9,O=C(Cc1ccccc1)c1ccccc1C(=O)N1CCCCC1,9.16
10,O=C(Nc1ccc(Cl)cc1)Nc1nnc(-c2ccncc2)s1,16.2
11,O=C(Nc1ccc(Cl)c(Cl)c1)Nc1nnc(-c2ccncc2)s1,68.9
12,CC1CCCC(NC(=O)COC(=O)c2ccc(Cl)nc2)C1C (configuration not stated),-6.83
13,C=CCn1c(C)csc1=Nc1ccccc1C,10.7
14,CCc1ccccc1NC(=O)c1noc(C(C)C)c1[N+](=O)[O-],-10.1
15,Cc1nn(Cc2ccccc2Cl)c(C)c1NC(=O)c1noc(C(C)C)c1[N+](=O)[O-],-8.32
16,O=C1CN(S(=O)(=O)c2ccccc2)CCN1,3.07
17,O=C(CC(c1ccccc1)c1ccccc1O)NCc1ccccc1Cl (configuration not stated),23.8
18,O=C1CSC(=S)N1c1cccnc1,11.9
19,O=C(O)c1ccc(N2C(=O)CSC2=S)cc1,74.2
20,O=C1CSC(=Nc2ccc(Cl)cc2)N1Cc1cccnc1,1.07
21,O=C(O)c1ccc(N=C2SCC(=O)N2Cc2ccccc2)cc1,7
22,N#Cc1ccc(OCC(O)CN2CCN(CC(O)COc3ccc(C#N)cc3)CC2)cc1 (configuration not stated),-21.4
23,Brc1ccc(-c2nnc(-c3cccnc3)o2)cc1,68.4
24,Cc1ccc(-c2nnc(-c3cccnc3)o2)cc1,37.8

row,SMILES,inhibition [%]
1,CN(C)S(=O)(=O)c1cccc(-c2nnc(SCc3cc(Cl)cc4c3OCOC4)n2N)c1,23.1
2,Cc1onc(-c2ccccc2Cl)c1C(=O)Nc1ccccc1O,8.07
3,CN1CC(=O)N/C1=N\C(=O)Nc1ccc(O)cc1,-12.3
4,CN1CC(=O)NC1=NC(=O)c1cc(F)c(F)cc1Cl,-0.31
5,COc1ccc(C2NC(=S)NC(C)=C2C(=O)Nc2ccccn2)cc1OC (configuration not stated),-7.65
6,Cc1ccc(COC(=O)c2cc(S(=O)(=O)N3CCOCC3)ccc2C)cc1,40.1
7,C/C(=N\NC(=O)c1ccncc1)c1cc2ccccc2o1,69.3
8,C/C(=N/NC(=O)c1ccncc1)c1cc2ccc(O)cc2oc1=O,78.4
9,COc1ccc(/C(C)=N/NC(=O)c2ccncc2)cc1,67.2
10,COc1ccc2oc(=O)c(/C(N)=N/NC(=O)c3ccncc3)cc2c1,61.4
11,O=C(CCC(=O)N1CCOCC1)NCCc1ccc(F)cc1,5.21
12,CC(C)C(NCC(=O)Nc1ccccc1C(=O)NC1CC1)c1ccccc1 (configuration not stated),19.6
13,CCC(C)(C)NS(=O)(=O)c1cc(CN2C(=O)c3cccnc3C2=O)ccc1OC,17.1
14,O=C1CC2(CCCCC2)Oc2ccc(OCC(=O)N3CCOCC3)cc21,43.3
15,CCOC(=O)N1CCN(C(=O)COc2ccc3c(c2)C(=O)CC2(CCN(C(C)=O)CC2)O3)CC1,-4.94
16,O=C(CCNC(=O)c1ccco1)Nc1ccc(Cl)c(C(F)(F)F)c1,4.07
17,O=C(CCNc1cc(Cl)cc(Cl)c1)c1ccco1,-7.67
18,COc1ccc(C(=O)CC(=O)c2ccc(OC)cc2)cc1,19.6
19,O=C(CNC(=O)c1ccco1)Nc1cccc(Cl)c1,-9.33
20,O=C(Nc1ccc(Cl)c(C(F)(F)F)c1)c1ccco1,71.2
21,O=C(/C=C/Nc1ccc(F)cc1)c1ccco1,-1.7
22,COc1ccc(C(=O)CCNc2cccc(Cl)c2)cc1,73.7
23,O=C(CNC(=O)c1ccco1)Nc1ccc(F)cc1,-22.8
24,O=C(CN1C(=O)NC2(CCCCC2)C1=O)N1CCN(c2ncccn2)CC1,3.11

row,SMILES,inhibition [%]
1,CC(C)(SC(=S)N1CCCCCC1)C(=O)O,13.4
2,CC1=C(C(=O)NCc2ccc3c(c2)OCO3)C2(CCC(C)CC2)OC1=O (configuration not stated),1.75
3,COc1ccccc1-n1cnnc1SC(C)C(=O)Nc1ccc(NC(C)=O)cc1 (configuration not stated),-12.2
4,Oc1c(C(c2ccc(F)cc2)N2CCc3ccccc3C2)sc2ncnn12 (configuration not stated),13.3
5,Cc1cc(C)cc(OCc2nnc(SCC(=O)c3ccccc3)o2)c1,-6.78
6,C/C(N)=C(/C#N)C(=O)CSc1nnc(C)n1-c1ccccc1,-16.6
7,O=C(O)C(F)(F)S(=O)(=O)O,-5.17
8,Cc1cccc(NC2=NC3(CCCCC3)N=C(N)N2)c1,22.2
9,Cc1ccc(C)c(NC(=S)NCc2ccc3c(c2)OCO3)c1,79.5
10,CC(=O)Nc1ccc(Nc2ccc3nonc3c2[N+](=O)[O-])cc1,1.34
11,COc1cccc(CNC(=O)CCNS(=O)(=O)c2ccc3[nH]c(=O)oc3c2)c1,-5.61
12,Cc1ccc(C(=O)NCC(=O)Nc2ccc(F)c(F)c2F)cc1,-13.1
13,O=C(Cn1nnc(-c2ccccc2)n1)NNC(=O)c1ccco1,67.8
14,COc1cc(/C=N/NC(N)=O)ccc1OC(=O)c1cccs1,2.79
15,COc1cc(/C=N/NC(=O)C(N)=O)ccc1OC(=O)c1cccs1,-4.85
16,O=C(N/N=C\c1ccc(OC(=O)c2cccs2)cc1)c1ccc(Cl)cc1,52.2
17,COc1ccc(C(=O)Oc2ccc(/C=N/Nc3ccc(Cl)c(C(=O)O)c3)cc2OC)cc1,12.6
18,O=C(N/N=C\c1ccc(OC(=O)c2ccco2)cc1)c1ccc(Cl)cc1,78.6
19,COc1cc(/C=N/Nc2ccc(Cl)c(C(=O)O)c2)ccc1OC(=O)c1ccccc1F,39
20,Cc1ccc(C(=O)N/N=C\c2ccc(OC(=O)c3cccs3)cc2)cn1,-8.9
21,O=C(N/N=C/c1ccc(OC(=O)c2ccco2)cc1)c1ccncc1,69
